From PubChem
TDP43 rescue – rescues yeast growth from TDP-43 toxicity | Potency, µM (highest dose often 46.1 µM), hits mostly activators | actives 1.8% (n = 410,000) | TDP-43 expressing yeast growth rescue, BacTiter-Glo, 24 h; also: nearly all actives have a fitted effect of over 50% in size
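Readout is BacTiter-Glo luminescence of cell growth, so inhibitors register as activators. TDP-43-expressing yeast at OD600=0.02 in galactose medium, after raffinose pregrowth to mid-log, were incubated with compound for 24 hr at 30 deg C.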
Abeta rescue – restores growth of yeast expressing A-beta42 peptide. yeast expressing A-beta42, growth rescue, OD600, 48 h; response scale: 0% DMSO, 100% iron-clioquinol control. Potency, µM (top dose mostly 46.1 µM), usual class: activators. actives 0.063% (n = 410,000); also: nearly all actives have a fitted effect of over 55% in size
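Yeast A-beta toxicity model in growth medium with pinned compounds, 48 h at 30 C; growth read as absorbance at 600 nm. Normalized to FeCl3/clioquinol equimolar mix (positive) and DMSO (negative).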
FUS yeast rescue – rescues growth of FUS-expressing yeast; S. cerevisiae FUS-expressing, growth rescue, OD600, 24 h; Potency, µM (doses to about 76.6 µM), most hits filed as activators; actives 0.24% (n = 390,000); also: nearly all actives have a fitted effect of over 55% in size
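Steps: raffinose overnight preculture; dilution to OD 0.005 in 2% galactose minimal medium; compound addition (concentration series); 24hr at 30C, 99% humidity; absorbance read at 600 nm.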
aSyn rescue – rescues yeast growth from alpha-synuclein toxicity | AID 652106 | actives 0.14% (n = 370,000) | Yeast expressing alpha-synuclein, growth rescue, BacTiter-Glo, 24 h | Potency, µM (highest dose often 46.1 µM), most hits filed as activators; also: nearly all actives have a fitted effect of over 65% in size
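Rescue of yeast growth: cells expressing toxic alpha-synuclein, induced in galactose at OD600 0.02, incubated with compound 24 h at 30 C. ATP luminescence quantified growth; inhibitors of toxicity appear as activators.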
A number is an active result; n = inactive; u = inconclusive; x = no result shown; [ ] = another dose, or the depositor's remark. Sampled rows, rich in hits. Any-hit rate of the full collection: about 2.1%. Calls follow the shape of the dose curve; as a rule, active = well fitted curve in the direction sought with a large enough effect; inconclusive = small, poorly fitted or top-dose-only effect, or another doubt; inactive = no such curve, though single readings can be large; an effect the other way counts as inactive or inconclusive.

SMILES	TDP43 rescue	Abeta rescue	FUS yeast rescue	aSyn rescue
COC(=O)[C@]12C[C@H](CC(=O)NCc3ccc(C)o3)C(=O)N(Cc3cccc4ccccc34)C1=C[C@H](C1CCCC1)O[C@@H]2C	x	x	28µM	x
N/C(=N\OC(=O)c1cccc(Br)c1)c1ccccn1	11µM	n	n	n
O=C(CSc1nnc(SCc2ccc(Cl)cc2)s1)N1CCOCC1	22.4µM	n	n	n
N/C(=N\OC(=O)c1ccc(Cl)c(Cl)c1)c1ccccn1	n	n	n	n
CC(=O)c1c(O)c2ccccc2n(C)c1=O	n	n	n	n
Cc1ccc2c(c1)-c1c(cnn1CC(=O)N1CCN(c3cc(C)ccc3C)CC1)CO2	35µM	n	n	x
Cc1ccc(CNC(=O)c2ccc(CSCc3cccc(C)c3)o2)cc1	35µM	n	n	u
O=C(Nc1ccc(F)c(Cl)c1)C1CCCCC1	17.8µM	n	n	n
CCN(CC)C(=O)CNc1nnnn1-c1ccccc1	x	x	n	x
O=c1cc(C(O)C[N+](=O)[O-])occ1OCc1ccccc1 (stereo not given)	n	n	32µM	n
CCc1ccc(NS(=O)(=O)c2ccc3oc(=O)c4ncn(CC)c4c3c2)cc1	n	n	n	x
CC1CCN(S(=O)(=O)c2ccc3c(c2)CC(C)N3C(=O)C2CCC2)CC1 (stereo not given)	17.8µM	x	u	n
COc1ccc(C)cc1NC1(c2ccccc2)C(=O)c2ccccc2C1=O	n	u	n	n
Cc1c(C(=O)c2ccc3c(c2)OCO3)ccc2c1OCO2	17.8µM	n	x	n
O=C(OCc1nc2scc(-c3ccccc3)c2c(=O)[nH]1)c1ccco1	35.5µM	u	n	n
Cc1cccc(C(=O)O/N=C(\N)Cc2ccc([N+](=O)[O-])cc2)c1	n	n	n	n
C=C1C=C(C)n2ncc(C(=O)Nc3ccc(F)cc3F)c2N1	x	x	x	n
O=c1ccc(-c2ccccc2)nn1Cc1ccc(Cl)cc1	20µM	n	n	u
O=C(N[C@@H]1C/C=C\C[C@H](CC(=O)N(CCO)Cc2ccccc2)C(=O)N[C@@H](Cc2c[nH]c3ccccc23)COC1=O)OCC1c2ccccc2-c2ccccc21	n	n	u	n
CN1CCC(N[C@@H](Cc2ccccc2)C(=O)NCCCc2ccccc2)(C(=O)NCCc2c[nH]c3ccccc23)CC1	x	x	n	x
COc1ccc(CCNC(=O)CCn2c(=O)c3ccccc3n(Cc3ccccc3)c2=O)cc1OC	n	n	n	x
O/N=C/Cc1[nH]c2ccccc2c1-c1ccccc1	15.8µM	n	n	n
O=[N+]([O-])/C=C/c1cn(Cc2ccccc2)c2ccccc12	10µM	n	n	n
OCc1cccc(-c2cnc3c(Nc4cccc(OC(F)(F)C(F)F)c4)nccn23)c1	20µM	n	u	n
COc1ccccc1-c1oc2ccccc2c1C#CCO	n	n	n	n
SMILES	TDP43 rescue	Abeta rescue	FUS yeast rescue	aSyn rescue
Nc1ccc2oc(=O)c3ccccc3c2c1	12.6µM	n	x	n
CCn1c(/C=C/c2ccccc2F)nc2ccccc2c1=O	8.9µM	n	n	n
CC[C@H](C)[C@@H]1NC(=O)[C@H]([C@@H](C)CC)NC(=O)[C@@H](CC(C)C)NC(=O)[C@H](Cc2ccccc2)NC(=O)[C@H](Cc2ccccc2)NC(=O)[C@@H]2CCCN2C(=O)[C@@H]2CCCN2C(=O)[C@H](C(C)C)NC(=O)[C@H](CC(C)C)NC1=O	n	n	18µM	n
Cc1cc(S(=O)(=O)Nc2ccc3oc4c(c3c2)CCCC4)ccc1Cl	n	n	n	x
Cc1ccc(C)c(NC(=O)c2cnc(N3CCCC3)nc2C)c1	14.1µM	n	n	x
COC1=C[C@H](C(=O)NCc2ccc(Cl)cc2)C(C)C(c2ccccc2)CC1=O (stereo not given in full)	x	x	n	x
Cn1c2ccccc2c2nnc(SCCOc3ccccc3)nc21	x	x	x	n
COc1ccccc1N1CCN(CCN2C(=O)CC(=C3c4ccccc4-c4ccccc43)C2=O)CC1	n	n	16µM	n
O=[N+]([O-])c1ccccc1Oc1ccc(Cl)c2cccnc12	20µM	n	n	u
Cc1cccc(N(C)C(=O)CCNS(=O)(=O)c2ccc3c(c2)CCN3C(=O)C2CC2)c1	n	n	n	n
O=C(OCC#CCSc1nnc(-c2cccc3ccccc23)o1)c1ccc(F)c(F)c1	x	x	n	x
COc1ccc(Oc2ncccc2[N+](=O)[O-])cc1	n	n	n	n
CCCCCCCCN1C(=O)[C@H](CC(=O)NCc2ccccc2)C[C@@]2(C(=O)OCC)CCC=C12	n	n	u	n
CC1(OC(=O)c2cccs2)C(=O)C=C2C=C(C3CC3)OC=C2C1=O (stereo not given)	20µM	n	n	n
O=C1CCCCC1C(Nc1ccc(Cl)cc1)c1ccccc1 (stereo not given)	u	n	n	n
O=C(Nc1ccc(Cl)c(Cl)c1)N1N=CCC1c1ccccc1 (stereo not given)	22µM	n	u	n
CCCCCCCCN1C(=O)[C@H](CC(=O)NCc2ccc(OC)c(OC)c2)C[C@@]2(C(=O)OCC)CCC=C12	28µM	n	u	n
CC1(C)N=C(SCC(=O)Nc2ccc(Cl)cc2)C(c2ccccc2)=N1	32µM	n	n	n
c1ccc(CSc2nnc(-c3cccs3)n2Cc2ccco2)cc1	17.8µM	n	n	n
CC1(Cc2ccc(F)cc2)C(=O)Nc2c(Cl)ccc(Cl)c21 (stereo not given)	n	n	n	11.2µM
C=CCNc1nc(-c2ccc(Cl)cc2)cs1	11µM	n	n	n
Cc1ccccc1-c1nnc(SCC(=O)N(C)C2CCCCC2)o1	n	n	n	x
Cn1cccc1C(=O)N1CCN(c2cccc(C(F)(F)F)c2)CC1	u	n	n	n
COc1ccccc1CNC(=O)CSCc1nc(-c2ccc(OC)c(OC)c2)oc1C	n	n	n	x
COc1ccccc1NC(=O)COc1cccnc1[N+](=O)[O-]	7.94µM	n	n	n
Cc1ccccc1S(=O)(=O)N1[C@@H](c2ccccc2)C(C(=O)O)=CC[C@H]1c1ccc(Cl)cc1	u	n	n	n
